CHT block: inhibitors of human choline transporter CHT | B-score at 10 µM | 0.86% of 310,000 active | AID 488975 | CHT-expressing cells, membrane potential dye, choline response; active compounds read low;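 active = B-score over 3 SD under the library average, and starting fluorescence ratio not unusually high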;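 note: choline stimulus applied at its EC90 after an EC20 pre-addition; B-score computed on integrated fluorescence ratio after choline addition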
Target sequence (Q9GZV3 whole entry, looked up): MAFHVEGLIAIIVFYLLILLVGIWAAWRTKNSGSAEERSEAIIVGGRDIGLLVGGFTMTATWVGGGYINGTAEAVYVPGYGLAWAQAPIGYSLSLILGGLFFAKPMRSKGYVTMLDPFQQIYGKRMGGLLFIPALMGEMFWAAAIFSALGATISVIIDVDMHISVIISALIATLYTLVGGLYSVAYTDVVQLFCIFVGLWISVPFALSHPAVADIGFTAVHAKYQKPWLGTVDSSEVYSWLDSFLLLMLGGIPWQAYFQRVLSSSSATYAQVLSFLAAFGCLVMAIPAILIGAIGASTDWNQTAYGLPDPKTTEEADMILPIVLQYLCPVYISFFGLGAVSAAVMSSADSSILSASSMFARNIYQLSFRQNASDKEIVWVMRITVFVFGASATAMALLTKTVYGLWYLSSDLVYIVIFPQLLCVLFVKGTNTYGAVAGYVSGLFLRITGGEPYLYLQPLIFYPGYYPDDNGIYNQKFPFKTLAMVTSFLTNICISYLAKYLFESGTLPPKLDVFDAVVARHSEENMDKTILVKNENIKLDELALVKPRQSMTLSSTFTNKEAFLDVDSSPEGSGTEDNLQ
Platelet DG rel: platelet dense granule release activity; AID 1663; inhibition, %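 (compounds screened at 7.5 µM in platelet-rich plasma)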; human platelet-rich plasma, SFLLRN dense granule ATP release, luminescence; 0.22% of 300,000 active;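 active = mean replicate score, as percent of positive control, at or above 50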
HIF act: HIF pathway transcriptional activation | U2OS HRE-luciferase reporter, luminescence; normalized: DMSO 0%, desferrioxamine 100% | activation, % at 7.5 µM (by protocol) | 0.32% of 300,000 active;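 active = mean activation of at least 10% of the iron chelator positive control signal, with at least half of replicates also reaching 10%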
AI-2 QS mod: modulators of Vibrio harveyi AI-2 quorum sensing system. Vibrio harveyi JMH597 AI-2 luminescence/OD600 ratio, 9 h; active compounds read low; strain lacks LuxN and CqsS sensors; 0 = neutral-control median. activity change, % at 7.5 µM. 0.4% of 300,000 active; in the data active = activity change below about -75%, passing the limit was not always enough;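 note: luminescence divided by OD600 gain over 9 h not by final OD600 alone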
VLA-4 inh: inhibition in a human VLA-4 binding assay | VLA-4 expressing cells, ligand binding flow cytometry | 0.2% of 330,000 active | AID 2557 | inhibition, % (about 7 µM as worked out from the volumes in the protocol) | P13612; in the data active = inhibition above about 50%
CHT PAM: allosteric activators of human choline transporter CHT. Q9GZV3. CHT-expressing cells, membrane potential dye, choline EC20; active compounds read high; LV-AA mutant CHT in HEK293 cells. B-score at 10 µM. 0.49% of 310,000 active;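 active = initial fluorescence not abnormally high and integrated response B-score, plate-corrected, over 3 SD above library mean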
CHT activ conf: confirmation of human choline transporter (CHT) activators; shares compounds with CHT PAM; CHT-expressing cells, membrane potential dye fluorescence (FDSS); % of choline EC20–EC90 response window; HEK293 expressing CHT LV-AA mutant; choline added at its EC20; activation, % at 10 µM; 91% of 2,500 active; AID 504833;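 active = primary screen active, with duplicate mean activation above negative control mean plus 3 SD, cut at about 11% in these data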
HEK293 MP dye: counter-screen for CHT activators: effect in parental HEK293 cells; shares compounds with CHT PAM; membrane potential dye fluorescence (FDSS); measured after EC20 choline addition; ratio readout change at 10 µM, hits read low; 62% of 2,500 active; AID 623908;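 active = duplicate-averaged ratio beyond 3 SD from buffer wells, up or down, though filed actives are nearly all decreases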
Each line names hits and unclear results; the compound was inactive in the other large screens (follow-up assays come after a bar, where shown). Most compounds without a hit are left out; they make up all but 2.2% or so of the library.

CCOCCCNC(=S)Nc1ccc2nc(N3CCCC3)cc(C)c2c1	none | CHT activ conf 32 | HEK293 MP dye -52
CN1CCCC1CCNc1ccc2c(=O)c3ccccc3oc2c1 (stereo not drawn)	CHT PAM 6.4 | CHT activ conf 53 | HEK293 MP dye -22
O=C1NCCO1	none (no result: Platelet DG rel, HIF act, AI-2 QS mod)
CCCCn1c2c(c(=N)c3c1CCC3)CCC2	CHT PAM 7.4 (no result: Platelet DG rel, HIF act, AI-2 QS mod) | CHT activ conf 35 | HEK293 MP dye -52
COC(=O)c1ccc(N2CCOCC2)c(NC(=O)c2ccco2)c1	none
CCOC(=O)c1nn(-c2ccccc2)cc1O	none
COc1ccc(CN(C)C(=O)c2ccccc2OCc2c(C)noc2C)c(OC)c1	none (no result: CHT block, Platelet DG rel, HIF act, AI-2 QS mod, CHT PAM)
CSCC[C@H](N)C(=O)NCC1CCC(C(=O)Nc2ccc3c(c2)OCO3)CC1 (stereo partly drawn)	none
Cc1nnc(SCCn2c(N3CCN(C)CC3)nc3c2c(=O)[nH]c(=O)n3C)s1	CHT PAM 6.9 | CHT activ conf 59 | HEK293 MP dye -67
CC(=O)n1c(=O)oc2ccccc21	none
COc1ccc(-c2cn3c(n2)CCC3)cc1	CHT PAM 7.4 | CHT activ conf 51 | HEK293 MP dye -47
CCOC(=O)CN1C2=NCCN2c2ccccc21	none
C[C@@H]1CCCCCCCCC(=O)OCCN(C(=O)OC(C)(C)C)[C@H](C)CCCCCCCCC(=O)OCCN(C(=O)OC(C)(C)C)[C@H](C)CCCCCCCCC(=O)OCCN(C(=O)OC(C)(C)C)[C@H](C)CCCCCCCCC(=O)OCCN1C(=O)OC(C)(C)C	none (no result: CHT block, Platelet DG rel, HIF act, AI-2 QS mod, CHT PAM)
O=C(CSc1nc2ccccc2[nH]1)N1CCN(c2ccccc2)CC1	none
COc1ccc(NC(=O)CN(c2cc(C)cc(C)c2)S(=O)(=O)c2c(C)n[nH]c2C)cc1	none (no result: Platelet DG rel, HIF act, AI-2 QS mod)
CCOc1ccc(Nc2c3c(nc4ncnn24)CC(C)CC3)cc1 (stereo not drawn)	none
COc1cccc(C(C(=O)NC(C)(C)C)N(CCC(C)C)C(=O)CCC(=O)Nc2cc(C)on2)c1OC (stereo not drawn)	none
CCOC(=O)CNC(=O)CSc1cc(C)nc2ccc(OC)cc12	none | CHT activ conf 44 | HEK293 MP dye -42
COc1cc(OC)cc(C2=NCCN2)c1	none | CHT activ conf 35 | HEK293 MP dye -43
COc1ccc([C@H]2CC(=O)C=C(c3ccccc3OC)C2)cc1OC	none (no result: CHT block, Platelet DG rel, HIF act, AI-2 QS mod, CHT PAM)
COc1ccc([N+](=O)[O-])cc1N(CC(O)CN(C)C)S(=O)(=O)c1ccc(C)cc1 (stereo not drawn)	none
O=C(COc1cccc2cccnc12)N/N=C1\SCC(=O)N1Cc1ccco1	CHT PAM 7.17 | CHT activ conf 66.0 | HEK293 MP dye -55.3
CCCCN(CCCC)CC(O)CN(c1cc([N+](=O)[O-])ccc1OC)S(=O)(=O)c1ccccc1 (stereo not drawn)	CHT PAM 11 | CHT activ conf 53 | HEK293 MP dye -45
Cc1cc(C)cc(-n2ncc3c2CCCC3NC(=O)CCN2CCCC2=O)c1 (stereo not drawn)	none
Cc1cc(=O)[nH]c(N=N/C(=N/Nc2ccccc2C)c2ccccc2)n1	none
Cn1c(C(=O)NCCN2CCCCCC2)cc2c(=O)n(C)c3ccccc3c21	none | CHT activ conf 25 | HEK293 MP dye -27
O=C(C[n+]1cc(-c2ccc(Cl)cc2)n2c1CCCCC2)c1ccccc1	none
CCCC(c1nnnn1Cc1ccc(F)cc1)N1CCN(C2CCCCC2)CC1 (stereo not drawn)	CHT PAM 10 | CHT activ conf 36 | HEK293 MP dye inactive
NC(N)=Nc1nc(-c2ccccc2)c2cc(F)ccc2n1	none | CHT activ conf 29 | HEK293 MP dye -48
O=C(NNS(=O)(=O)c1ccccc1[N+](=O)[O-])c1ccccc1Cl	none
Cc1cccc2cc(-c3ccccc3)c(-c3ccccc3)c[n+]12	none | CHT activ conf 55.6 | HEK293 MP dye -53.4
Nc1c2c(nc3ccccc13)CSCC2	CHT PAM 6.3 | CHT activ conf 54 | HEK293 MP dye -55
CC(C)CC(C)N1CCC(n2nccc2NC(=O)CCc2ccccc2)CC1 (stereo not drawn)	none | CHT activ conf 32 | HEK293 MP dye inactive
Cc1ccn2c(NC3CCCC3)c(-c3ccncc3)nc2c1	CHT PAM 7.2 | CHT activ conf 47 | HEK293 MP dye -63
Nc1c2c(nc3ccn(-c4ccccc4)c(=O)c13)CCCCC2	none | CHT activ conf 49 | HEK293 MP dye -50
CCC(C)(C)n1nnnc1C(C(C)C)N1CCSCC1 (stereo not drawn)	none | CHT activ conf inactive | HEK293 MP dye inactive
CN1CCCCC1=NCCCn1cnc2c1c(=O)n(C)c(=O)n2C	CHT PAM 7.2 | CHT activ conf 47 | HEK293 MP dye -49
O=c1ccc(-c2ccc(S(=O)(=O)N3CCCCC3)o2)n[nH]1	none
COCCNc1ccnc2c(Cl)cccc12	CHT PAM 6.3 | CHT activ conf 56.6 | HEK293 MP dye -61.3
CCN(CC)CCNc1cc(C)c(C#N)c2nc3ccccc3n12	none | CHT activ conf 42 | HEK293 MP dye -81
COC(CNC(=O)C1CCC(CNS(=O)(=O)c2c(C)cc(C)cc2C)CC1)OC (stereo not drawn)	none
CCCCCCn1c2c(c(=N)c3c1CCC3)CCC2	CHT PAM 8.2 | CHT activ conf 72 | HEK293 MP dye -44
CC(C)(C)Sc1ccc(/C=N/O)cc1[N+](=O)[O-]	none
Cc1cc(NC(=O)c2cc(-c3ccncc3)nc3ccccc23)ccc1Br	none (no result: CHT block, Platelet DG rel, HIF act, AI-2 QS mod, CHT PAM)
CC(C)c1ccc2[nH]c3c(c2c1)[C@@H]1CCN2C(=O)CCC[C@H](C3)[C@H]12	none
CSc1ccc(S(=O)(=O)NCC(=O)OCC(=O)N(Cc2ccccc2)C(C)C)cc1[N+](=O)[O-]	none
CCCC(=O)N1CCN(c2ccc(NC(=O)c3cccs3)cc2Cl)CC1	none
O=C(NCc1ccc(Cl)cc1)C1CCN(S(=O)(=O)N2CCOCC2)CC1	none
Nc1c2c(nc3ccn(Cc4ccccc4)c(=O)c13)CCC2	CHT PAM 7 | CHT activ conf 54 | HEK293 MP dye -50
O=C(Nc1ccc2ccccc2c1)C(c1ccccc1)C1CCCC1 (stereo not drawn)	none | CHT activ conf 23.9 | HEK293 MP dye inactive
COc1ccc(CNCCC(c2ccc(OC(C)C)cc2)c2ccccc2OC)cc1 (stereo not drawn)	none

Screens (PubChem)
